# Screening data from PubChem.
# Only a selection was taken, and hits are over-represented in it overall.
# HT1080 IDH1KD tx – qHTS for induction of synthetic lethality in tumor cells producing 2HG: qHTS for the HT-1080-IDH1KD cell line. HT-1080 IDH1 knockdown viability, ATP luminescence, 48 h. Potency, µM (highest dose often 46.1 µM), usual class: cytotoxic. 360,000 tested, 2% active. AID 686971, 2013
#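 CellTiter-Glo luminescence after 48 h compound exposure at 37 degrees C of IDH1-knockdown HT-1080 cells in 5% FBS RPMI. %Activity scaled between DMSO wells and cell-free media wells, with curves fitted and assigned curve classes.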
# IL1B secr inh – qHTS for Inhibitors of Inflammasome Signaling: IL-1-beta AlphaLISA Primary Screen; 360,000 tested, 4.7% active; THP-1 LPS/ATP IL-1B secretion, AlphaLISA, 16 h; active compounds read low; activity change, % at 57.5 µM; AID 743279, 2014; in the data active = activity change below about -50%; inconclusive = mostly about -30% to -49%
#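 THP-1 cells pretreated 1 hr with compounds (up to 57.5 uM final), then stimulated with LPS (250 ng/mL final) plus ATP (1.25 mM final); secreted IL-1B measured by AlphaLISA after 16 hr, decreased signal indicating inhibition.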
# ALOX12 inh – Primary qHTS assay for inhibitors of human arachidonate 12S-lipoxygenase (ALOX12): Round 2 | Polyunsaturated fatty acid lipoxygenase ALOX12 (Homo sapiens), P18054 | purified 12hLO, xylenol orange hydroperoxide absorbance | Potency, µM (series often up to 108 µM), usual class: inhibitors | 580,000 tested, 1.1% active | AID 1671190, 2021
# Target sequence (P18054 whole entry, looked up): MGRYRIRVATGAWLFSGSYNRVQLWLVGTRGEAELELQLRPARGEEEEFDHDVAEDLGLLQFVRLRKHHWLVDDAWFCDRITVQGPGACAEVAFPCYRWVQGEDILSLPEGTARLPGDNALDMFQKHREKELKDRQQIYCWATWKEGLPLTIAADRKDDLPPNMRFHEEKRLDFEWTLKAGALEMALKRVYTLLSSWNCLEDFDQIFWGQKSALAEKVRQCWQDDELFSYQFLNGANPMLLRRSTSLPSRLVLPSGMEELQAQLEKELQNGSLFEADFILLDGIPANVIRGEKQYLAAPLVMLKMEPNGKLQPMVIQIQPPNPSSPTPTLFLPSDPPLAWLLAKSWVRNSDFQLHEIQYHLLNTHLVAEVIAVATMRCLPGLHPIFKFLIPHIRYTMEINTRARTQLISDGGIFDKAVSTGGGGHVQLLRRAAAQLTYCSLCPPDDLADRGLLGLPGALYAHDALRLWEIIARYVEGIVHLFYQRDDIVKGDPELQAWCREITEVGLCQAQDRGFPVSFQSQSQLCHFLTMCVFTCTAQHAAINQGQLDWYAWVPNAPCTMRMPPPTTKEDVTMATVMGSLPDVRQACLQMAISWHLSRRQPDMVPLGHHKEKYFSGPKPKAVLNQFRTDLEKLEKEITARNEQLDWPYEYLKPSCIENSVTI
#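 Purified human 12hLO at 150 nM in 25 mM Hepes, 0.01% Triton X-100, pH 7.0, preincubated 15 min at room temperature with compound. Reaction started with 40 uM arachidonic acid, 30 min at room temperature. Hydroperoxide measured by Fe-xylenol orange, 573/405 nm absorbance ratio.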
# DT40 TDP1 no CPT – qHTS for Inhibitors of human tyrosyl-DNA phosphodiesterase 1 (TDP1): qHTS in cells in absence of CPT. Potency, µM (highest dose often 46.2 µM), hits mostly inhibitors. AID 686978, 2013. DT40 Tdp1-/- hTDP1 cells, no CPT, ATP luminescence, 48 h. 420,000 tested, 15% active; also: nearly all actives have a fitted effect of over 55% in size
#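 Compound effects on proliferation are scored in DT40 Tdp1-/-;hTDP1 cells in the absence of CPT. ATP levels (CellTiter-Glo luminescence) are recorded after a ≥48 hr, 37 °C incubation.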
# HT1080NT lethal – qHTS for induction of synthetic lethality in tumor cells producing 2HG: qHTS for the HT-1080-NT fibrosarcoma cell line. HT-1080-NT fibrosarcoma viability, CellTiter-Glo ATP luminescence, 48 h. Potency, µM (top dose mostly 46.1 µM), most hits filed as cytotoxic. 360,000 tested, 1.6% active;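 also: NT is the 2HG producing partner of a matched IDH1 knockdown line; nearly all actives have a fitted effect of over 55% in size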
#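 A 48-hour cytotoxicity screen used HT-1080-NT cells plated 2 hours before compound delivery. ATP-based CellTiter-Glo luminescence measured viability, normalized to DMSO and no-cell controls.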
# TDP1 cell CPT – qHTS for Inhibitors of human tyrosyl-DNA phosphodiesterase 1 (TDP1): qHTS in cells in presence of CPT; AID 686979, 2013; Potency, µM (doses to about 46.2 µM), most hits filed as inhibitors; 420,000 tested, 12% active; chicken DT40 Tdp1-/-;hTDP1 cells + 20 nM CPT, ATP luminescence, 48 h; also: nearly all actives have a fitted effect of over 55% in size
#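 Cell growth measured by CellTiter-Glo luminescence after a minimum 48 h, 37 C compound exposure with 20 nM CPT in Tdp1-knockout DT40 cells stably expressing hTDP1, seeded 400/well; qHTS titration format.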
# A number is an active result; - = inactive; ? = inconclusive; . = no result given; [ ] = another dose, or the depositor's remark. Unless noted, calls follow the shape of the dose curve; as a rule, active = well fitted curve in the direction sought with a large enough effect; inconclusive = small, poorly fitted or top-dose-only effect, or another doubt; inactive = no such curve, though single readings can be large; an effect the other way counts as inactive or inconclusive.
SMILES,HT1080 IDH1KD tx,IL1B secr inh,ALOX12 inh,DT40 TDP1 no CPT,HT1080NT lethal,TDP1 cell CPT
O=[N+]([O-])c1cccc(-n2nc(-c3ccccc3)c3cnc4ccccc4c32)c1,.,.,-,.,.,.
Cc1cccc(NC(=O)c2sc(-n3nc(C)c(Cl)c3C)nc2C)c1,.,.,-,.,.,.
COc1ccc(C(=O)c2ccc(OC)cc2O)c(O)c1,-,-,-,?,-,?
CCOCC(=O)Nc1nc2ccc(OCC)cc2s1,-,-,-,?,-,?
Oc1c(C(c2ccccn2)N2CCC(Cc3ccccc3)CC2)cc(Cl)c2cccnc12 (stereo not drawn),21µM,-106,?,2.9µM,?,4.1µM
CCn1cc(C(C)NC(=O)COc2ccc(Cl)cc2C)c(C)n1 (stereo not drawn),?,-,-,21µM,-[9.24 µM],?
Cc1cc(C(=O)O)ccc1-n1c(C)cc(/C=C(/C#N)C(=O)Nc2ccccc2)c1C,-,-66,-,-,-,-
CCCCCCOc1ccc(CNc2cccc3ccccc23)cc1,.,.,4.5µM,.,.,.
O=C(Cc1ccsc1)N1CCC2(CCCN(CC3CCC3)C2=O)C1 (stereo not drawn),.,.,-,.,.,.
COc1ccccc1Oc1c(C)oc2cc(OCC(=O)Nc3cccc(C)c3C)ccc2c1=O,.,.,-,.,.,.
O=C(Nc1nc(-c2cc(Cl)sc2Cl)cs1)c1ccc(Br)s1,-,-,-,16µM,-,18µM
Cc1ccc(S(=O)(=O)NCCc2csc(-c3cccc(F)c3)n2)cc1,.,.,?,15µM,.,21µM
CCOC(=O)CNc1c(-c2ccc(OC)cc2)nc2ccc(Cl)cn12,-,-,-,-,-,-
C=CCNC(=O)C1CC(c2ccccc2F)=NO1 (stereo not drawn),.,.,-,.,.,.
CN(C)S(=O)(=O)c1ccc(C(=O)OCC(=O)Nc2cccc(C(F)(F)F)c2)cc1,.,.,-,.,.,.
CC1=C(C(=O)N2CCCCCC2)CC(CC(=O)NC2CCCCC2)C(=O)N1Cc1ccc(C(C)(C)C)cc1 (stereo not drawn),-,-73,-,21µM,-,15µM
CNc1oc(-c2cc(S(=O)(=O)N(C)c3ccccc3)c(C)o2)nc1C#N,.,.,-,.,.,.
Cc1ccc2c(c1)C(=O)N1[C@H]3c4cc(Cl)ccc4OC[C@@H]3[C@H](c3ccccc3)[C@]1(C)C(=O)N2,?,-,-,16µM,-,?
Cc1ccccc1CC1(CO)CCCN(C(=O)c2ccc3ncccc3c2)C1 (stereo not drawn),-,-,-,14.6µM,-,6.51µM
O=C(N1CCOCC1)N1CCN(c2nc(-c3ccc(F)cc3)cs2)CC1,-,-,-,16.4µM,-,?
Cc1ccccc1OCC(=O)Nc1ccc2nc(SCC(=O)N3CCCC3)sc2c1,.,.,-,15µM,.,16µM
COC(=O)c1ccccc1SC(CC(=O)c1ccccc1)c1ccc(F)cc1 (stereo not drawn),?,?,-,23µM,?,18µM
CCN1c2cc(C(=O)Nc3ccc(OC(F)(F)F)cc3)ccc2C(=O)N2CCCCCC21 (stereo not drawn),.,.,-,.,.,.
COc1ccccc1-c1nnc(C2CCN(C(=O)c3ccccc3C)CC2)o1,.,.,-,-,.,?
COc1ccccc1CNc1nc2cc(-c3ccsc3)sc2c(=O)n1C,?,-,-,?,-,?
SMILES,HT1080 IDH1KD tx,IL1B secr inh,ALOX12 inh,DT40 TDP1 no CPT,HT1080NT lethal,TDP1 cell CPT
O=C(Oc1oc(-c2ccco2)nc1C=Nc1ccccc1)c1ccco1,-,?,.,4.61µM,-,3.66µM
N=c1c2ccccc2nc2n1CCCCCCCCCCC2,23µM,-87,?,7.3µM,?,5.2µM
Cc1ccc([N+](=O)[O-])cc1-c1ccc(/C=N/NC(=O)c2cc3c(ccc4ccccc43)o2)o1,-,-,-,8.2µM,-,?
CN1CCC(=C(c2ccccc2)c2ccc(Br)cc2)CC1,-,-,?,16µM,-,?
CCCCCCn1c(N(C)C)nc2c1c(=O)[nH]c(=O)n2C,.,.,-,.,.,.
CCCn1nc(C(=O)Nc2cccc(C)c2C)c2ccccc2c1=O,.,.,-,.,.,.
COc1cc(C(O)c2nc(-c3cc(F)cc(F)c3)cs2)ccc1F (stereo not drawn),-,-,-,15µM,-,23µM
CCCCCCCOc1ccc(C(=O)c2ccccc2)cc1,.,.,-,.,.,.
Cc1ccccc1OCCC(=O)N1CCN(S(=O)(=O)c2ccc(Br)cc2)CC1,-,-,-,23µM,-,?
Cc1ccc(C)n1Cc1ccccc1Cl,-,-,-,-,-,-
COc1cc2c(C#N)c(N3CCc4ccccc4C3)nc(N)c2c(N)n1,?,-54,-,21µM,?,21µM
COc1cccc2nc3cc(C)c(C)cc3nc12,8.2µM,-,?,18.4µM,18.4µM,13µM
Cn1cc(C(=O)N2CCN(S(=O)(=O)c3ccc(F)cc3)CC2)c2ccccc21,.,.,-,.,.,.
CCOc1ccc(CN(C)C(=O)CCl)cc1,?,-102,-,2.9µM,?,2.9µM
O=[N+]([O-])c1c(Nc2ccc(O)cc2)cc(Cl)c2nonc12,5.8µM,-101.5,?,1.3µM,9.2µM,1.3µM
O=c1oc2cc(O)ccc2c2oc3cc(O)ccc3c12,-,-,-,23µM,-,?
Cc1cc(C(=O)CSc2nnc(-c3ccco3)o2)c(C)n1Cc1ccco1,-,-,-,23.1µM,-,20.6µM
Cc1ccc(-c2nnc(Nc3ccc(CC(N)=O)cc3)c3ccccc23)cc1S(=O)(=O)NCCO,-,-,?,-,-,-
Cc1cc(C)c(-c2csc(NC(=O)C3=COCCO3)n2)c(C)c1,-,?,-,-,-,?
